In PubChem BioAssay:
“And” between values parts separate entries of the source, which are not always exact repeats. Identical values can stand only once. For some of these results: Entries with a potency or affinity are not part of this list. The source made the active and inactive calls.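 How the source made its calls, unless noted: active means thallium flux through the channel raised or lowered by more than 3 SD from vehicle-only wells, actives on both sides; inactive means the rest.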

Experiments:
[1] = polyglutamine-triggered caspase-3 activation inhibitors, cell-based (AID 1583); details: polyglutamine-induced caspase-3 activation, cell assay; stronger effect = higher value;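 tested at 10 µM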
[2] = suppressors of polyQ aggregation in yeast, 75Q-TubU reporter (AID 1593); details: Yeast 75Q polyglutamine aggregation reporter
[3] = rescue of polyQ-huntingtin neuronal dysfunction in worms, whole organism, C. elegans mechanosensory neurons, N-terminal huntingtin (AID 1599); details: touch response, stronger effect = higher value
[4] = inhibitors of mitochondrial cytochrome c release, biochemical, purified mitochondria (AID 1603); details: stronger effect = lower value;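 further: mouse liver mitochondria challenged with calcium chloride; signal normalized to the plate average as 100%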
[5] = inhibitors of polyQ protein aggregation (AID 1604); details: polyglutamine-induced protein aggregation inhibition assay; stronger effect = higher value; tested at 2.5 µM
[6] = enhancers of glutamate uptake in motor neurons, MN-1 cell line (AID 1612); details: MN-1 motor neuron cells, stronger effect = higher value;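 further: tested at 1 µM final; 0% = mean of DMSO vehicle wells on each plate; positive means more glutamate uptake than control and negative means less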
[7] = suppressors of polyglutamine aggregation in yeast, 75Q-TubH (AID 1616); details: S. cerevisiae 75Q-TubH polyglutamine aggregation suppression; stronger effect = higher value
[8] = Cy5 fluorescence interference with SSB-bound oligo, artefact control for HCV NS3 helicase inhibitor project, biochemical, NIH Clinical Collection, E. coli SSB (AID 743268; call rule not given here)
[9] = test system: Hepatitis C virus NS3 helicase; assay: HCV NS3 helicase inhibitors, primary screen, biochemical, fluorescence polarization, NIH Clinical Collection (AID 743270; call rule not given here); details: NS3 helicase binding to Cy5-dT15 DNA, stronger effect = higher value, concentration not given here
[10] = target: Single-stranded DNA-binding protein (Escherichia coli (strain K12)) (UniProt P0AGE0); assay: E. coli SSB displacement from DNA, counter-screen for HCV NS3 helicase inhibitor project, biochemical, fluorescence polarization, NIH Clinical Collection (AID 743271; in the data active means inhibition above about 28%); details: stronger effect = higher value, concentration not given here
[11] = fluorescence interference in NS3h assay format, artefact control for HCV NS3 helicase inhibitor project, biochemical, NIH Clinical Collection (AID 743272; call rule not given here;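 further: HCV NS3 helicase with a Cy5 labelled single stranded DNA probe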); details: fluorescence interference counterscreen, stronger effect = lower value
[12] = LFS_MB_P medulloblastoma growth inhibition, cell-based, chromothripsis tumors, cisplatin or BGB combos (AID 1671449; in the data active means inhibition above about 80%;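 further: cells exposed for 96 hours; 0% = vehicle DMSO and 100% = killing by high DMSO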); details: LFS_MB_P medulloblastoma cells
[13] = test system: F380Y/beta4; assay: modulators of BK channel variants, profiling panel, selectivity assay, cell-based, U2OS BacMam, thallium flux, beta subunits (AID 1259406); details: at 30 µM;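 further: initial slope of Thallos dye fluorescence rise after thallium is added; log ratio against the mean of 0.3% DMSO vehicle wells on the same plate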
[14] = target: Calcium-activated potassium channel subunit alpha-1 (Homo sapiens) + Leucine-rich repeat-containing protein 26 (Homo sapiens) (UniProt Q12791+Q2I0M4); assay: as above; details: F380Y/Slo1WT/gamma1, at 30 µM
Sequence of Calcium-activated potassium channel subunit alpha-1 (Homo sapiens) + Leucine-rich repeat-containing protein 26 (Homo sapiens) (Q2I0M4 whole entry, looked up, one chain of several): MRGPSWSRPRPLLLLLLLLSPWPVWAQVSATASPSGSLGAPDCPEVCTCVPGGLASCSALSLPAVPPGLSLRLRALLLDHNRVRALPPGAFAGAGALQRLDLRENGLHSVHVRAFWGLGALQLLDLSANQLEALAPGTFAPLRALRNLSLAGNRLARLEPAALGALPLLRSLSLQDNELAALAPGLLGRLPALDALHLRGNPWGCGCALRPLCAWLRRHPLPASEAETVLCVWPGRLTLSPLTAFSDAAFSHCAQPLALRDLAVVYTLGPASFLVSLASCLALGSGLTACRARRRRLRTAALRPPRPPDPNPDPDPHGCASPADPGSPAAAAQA

[15] = test system: R275C; assay: as above; details: at 30 µM
[16] = test system: R275C/beta1; assay: as above; details: at 30 µM
[17] = test system: R275C/beta2Delta; assay: as above; details: at 30 µM
[18] = test system: R275C/beta4; assay: as above; details: at 30 µM
[19] = test system: R275C/Slo1WT/beta2; assay: as above; details: at 30 µM
[20] = viability rescue of complex I mutant cybrids, primary screen, cell-based, galactose medium, ATP luminescence (AID 1645843;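 active means z-score of at least 1.8 in each of two replicates, scored against plate mean and spread of sample wells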;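 further: positive z means more ATP and so rescue of galactose-driven cybrid death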); details: complex I mutant cybrid cells, 72 h, stronger effect = higher value
[21] = at 0.5 µM, stronger effect = higher value
[22] = measured here: combination with BGB IC20, at 0.005 µM
[23] = measured here: combination with BGB IC40, at 0.005 µM
[24] = measured here: combination with BGB IC40, at 0.05 µM
[25] = measured here: combination with cisplatin, at 0.5 µM, stronger effect = higher value
[26] = measured here: combination with cisplatin, at 5 µM, stronger effect = higher value

`CC1COc2c(N3CCN(C)CC3)c(F)cc3c(=O)c(C(=O)O)cn1c23` (stereo not drawn) gave an inhibition [1] of 10.8%, a score [2] of 1.04 and a rescue above control [3] of -6.02. It also gave a cytochrome c release ratio [4] of 1.57, an inhibition of aggregation [5] of 67.8% and a glutamate uptake change [6] of -4.74%. The aggregation suppression score [7] was 1.18, the fluorescence ratio [8] was 0.99 (inactive) and the inhibition [9] was -2.27% (inactive). For the same compound, the inhibition [10] was 2.57% (inactive), the fluorescence ratio [11] was 0.87 (inactive) and the inhibition [12, 21] was -15.2% (inactive) and -4.35% (inactive) and -7.1% (inactive). The inhibition [12, 22] was -17.1% and -18.6% and 40.6%, the inhibition [12, 23] was -34.5% and 8.51% and 11.7% and the inhibition [12, 24] was -33.9% and 2.31% and 36%. For the same compound, the inhibition [12, 25] was -16.9% and 6.16% and -20.4%, the inhibition [12, 26] was -20.4% and -8.17% and -11.9% and the log fold change Tl+ flux [13] was 0.0067 (inactive). The log fold change Tl+ flux [14] was 0.00974 (inactive), the log fold change Tl+ flux [15] was 0.0249 (inactive) and the log fold change Tl+ flux [16] was -0.02 (inactive). The log fold change Tl+ flux [17] was -0.03 (inactive), the log fold change Tl+ flux [18] was 0.0112 (inactive) and the log fold change Tl+ flux [19] was 0.0308 (inactive).
In the case of `COc1c(N2CCNC(C)C2)c(F)cc2c(=O)c(C(=O)O)cn(C3CC3)c12` (stereo not drawn), the fluorescence ratio [8] is reported as 1.05 (inactive), the inhibition [9] is reported as -8.64% (inactive) and the inhibition [10] is reported as -6.58% (inactive). The fluorescence ratio [11] was 1.01 (inactive), the z-score [20] was 0.695 (inactive) and -0.01 (inactive) and the inhibition [12, 21] was -20.5% (inactive) and -4.2% (inactive). For the same compound, the inhibition [12, 22] was 17.2% and 22.3%, the inhibition [12, 23] was 3.24% and -1.74% and the inhibition [12, 24] was -33% and 5.75%. For the same compound, the inhibition [12, 25] was -33.3% and -6.41%, the inhibition [12, 26] was -5.09% and 4.8% and the log fold change Tl+ flux [13] was -0.0127 (inactive). The log fold change Tl+ flux [14] was 0.0449 (inactive), the log fold change Tl+ flux [15] was -0.0278 (inactive) and the log fold change Tl+ flux [16] was 0.0168 (inactive). For the same compound, the log fold change Tl+ flux [17] was 0.00178 (inactive), the log fold change Tl+ flux [18] was -0.00176 (inactive) and the log fold change Tl+ flux [19] was 0.05 (inactive).
For `CC1(C)O[C@@H]2[C@@H](CO[C@@]3(COS(N)(=O)=O)OC(C)(C)O[C@@H]23)O1`, the fluorescence ratio [8] was 1.04 (inactive), the inhibition [9] was -0.4% (inactive) and the inhibition [10] was -6.26% (inactive). For the same compound, the fluorescence ratio [11] was 1.02 (inactive), the z-score [20] was -0.1 (inactive) and the log fold change Tl+ flux [13] was 0.0387 (inactive). For the same compound, the log fold change Tl+ flux [14] was 0.0353 (inactive), the log fold change Tl+ flux [15] was -0.04 (inactive) and the log fold change Tl+ flux [16] was 0.0176 (inactive). For the same compound, the log fold change Tl+ flux [17] was 0.0245 (inactive), the log fold change Tl+ flux [18] was -0.0182 (inactive) and the log fold change Tl+ flux [19] was 0.00527 (inactive).
For `NS(=O)(=O)c1cc2c(cc1Cl)NCNS2(=O)=O`, the inhibition [1] was -3.39%, the score [2] was 1.21 and the rescue above control [3] was 7.5. For the same compound, the cytochrome c release ratio [4] was 1.08, the inhibition of aggregation [5] was 3.17% and the glutamate uptake change [6] was 8.53%. For the same compound, the aggregation suppression score [7] was 0.805, the fluorescence ratio [8] was 0.125 (active) and the inhibition [9] was -5% (inactive). For the same compound, the inhibition [10] was -3.53% (inactive), the fluorescence ratio [11] was 1 (inactive) and the z-score [20] was 0.29 (inactive) and 0.995 (inactive). For the same compound, the log fold change Tl+ flux [13] was -0.0186 (inactive), the log fold change Tl+ flux [14] was -0.0022 (inactive) and the log fold change Tl+ flux [15] was -0.00411 (inactive). For the same compound, the log fold change Tl+ flux [16] was 0.0065 (inactive), the log fold change Tl+ flux [17] was -0.0287 (inactive) and the log fold change Tl+ flux [18] was 0.00368 (inactive). For the same compound, the log fold change Tl+ flux [19] was 0.0144 (inactive).
